Where a name gives a salt, the structure may show the parent alone. Among all 5,500 compounds or so, about 2,000 (36%) were called active. Another 18% or so got no clear call; they are omitted. Cut-off read from the data, not from the text of the source: active = normalized growth mostly below about 0.91 (no sharp cut-off); inconclusive = no clear call, values can overlap the other calls; inactive = mostly above about 0.92. This is one part of the list. Where a SMILES comes first, the peptide text is derived from it. The star is where a group is joined. Tfa = O=C(C(F)(F)F)*
Assay: chemical genetic growth profiling, strain panel (AID 1159580);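 note: tested at 20 µM; growth read once vehicle control cultures reached saturation at 30 °C; 1 = growth at the plate median or of vehicle wells; lower values mean less growth of the strain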
Details: S. cerevisiae deletion strains, growth OD
[1] = locus YAL021C, strain ccr4, hits give low values
[2] = locus YAL026C, strain drs2, hits give low values
[3] = locus YAL030W, strain snc1, hits give low values
[4] = locus YBL061C, strain skt5, hits give low values
[5] = locus YBR009C, strain hhf1, hits give low values
[6] = locus YBR023C, strain chs3, hits give low values
[7] = locus YBR171W, strain sec66, hits give low values
[8] = locus YBR231C, strain swc5, hits give low values
[9] = locus YBR279W, strain paf1, hits give low values
[10] = locus YCL011C, strain gbp2, hits give low values
[11] = locus YCL016C, strain dcc1, hits give low values
[12] = locus YCL069W, strain vba3, hits give low values
[13] = locus YCR088W, strain abp1, hits give low values
[14] = locus YDL005C, strain med2, hits give low values
[15] = locus YDL040C, strain nat1, hits give low values
[16] = locus YDR001C, strain nth1, hits give low values
[17] = locus YDR069C, strain doa4, hits give low values
[18] = locus YDR137W, strain rgp1, hits give low values
[19] = locus YDR159W, strain sac3, hits give low values
[20] = locus YDR297W, strain sur2, hits give low values
[21] = locus YDR334W, strain swr1, hits give low values
[22] = locus YDR335W, strain msn5, hits give low values
[23] = locus YDR392W, strain spt3, hits give low values
[24] = locus YEL003W, strain gim4, hits give low values
[25] = locus YEL037C, strain rad23, hits give low values
[26] = locus YEL061C, strain CIN8 (second series), hits give low values
[27] = locus YER015W, strain faa2, hits give low values
[28] = locus YER016W, strain bim1, hits give low values
[29] = locus YER111C, strain swi4, hits give low values
[30] = locus YER155C, strain BEM2 (second series), hits give low values
[31] = locus YFR010W, strain ubp6, hits give low values
[32] = locus YGL167C, strain pmr1, hits give low values
[33] = locus YGL173C, strain kem1, hits give low values
[34] = locus YGL227W, strain vid30, hits give low values
[35] = locus YGL240W, strain doc1, hits give low values
[36] = locus YGL253W, strain hxk2, hits give low values
[37] = locus YHR013C, strain ard1, hits give low values
[38] = locus YHR027C, strain rpn1, hits give low values
[39] = locus YHR142W, strain chs7, hits give low values
[40] = locus YJL092W, strain hpr5, hits give low values
[41] = locus YJL095W, strain BCK1 (second series), hits give low values
[42] = locus YJL115W, strain asf1, hits give low values
[43] = locus YJL129C, strain trk1, hits give low values
[44] = locus YJL154C, strain vps35, hits give low values
[45] = locus YJL164C, strain tpk1, hits give low values
[46] = locus YJL166W, strain qcr8, hits give low values
[47] = locus YKL160W, strain elf1, hits give low values
[48] = locus YKR026C, strain gcn3, hits give low values
[49] = locus YKR091W, strain srl3, hits give low values
[50] = locus YLL001W, strain dnm1, hits give low values
[51] = locus YLL026W, hits give low values
[52] = locus YLL041C, strain sdh2, hits give low values
[53] = locus YLR027C, strain aat2, hits give low values
[54] = locus YLR221C, strain rsa3, hits give low values
[55] = locus YLR258W, strain gsy2, hits give low values
[56] = locus YLR262C, strain YPT6 (second series), hits give low values
[57] = locus YLR320W, strain mms22, hits give low values
[58] = locus YLR342W, strain FKS1, hits give low values
[59] = locus YLR357W, strain rsc2, hits give low values
[60] = locus YLR370C, strain arc18, hits give low values
[61] = locus YLR384C, strain iki3, hits give low values
[62] = locus YML120C, strain ndi1, hits give low values
[63] = locus YMR058W, strain fet3, hits give low values
[64] = locus YMR125W, strain sto1, hits give low values
[65] = locus YMR129W, hits give low values
[66] = locus YMR205C, strain PFK2, hits give low values
[67] = locus YMR231W, strain pep5, hits give low values
[68] = locus YNL071W, strain lat1, hits give low values
[69] = locus YNL209W, strain ssb2, hits give low values
[70] = locus YNL248C, strain rpa49, hits give low values
[71] = locus YNL322C, strain KRE1 (second series), hits give low values
[72] = locus YNR049C, strain mso1, hits give low values
[73] = locus YOR001W, strain rrp6, hits give low values
[74] = locus YOR070C, strain gyp1, hits give low values
[75] = locus YOR080W, strain dia2, hits give low values
[76] = locus YOR083W, strain WHI5, hits give low values
[77] = locus YOR106W, strain vam3, hits give low values
[78] = locus YOR265W, strain rbl2, hits give low values
[79] = locus YOR270C, strain vph1, hits give low values
[80] = locus YOR290C, strain snf2, hits give low values
[81] = locus YPL051W, strain arl3, hits give low values
[82] = locus YPL078C, strain atp4, hits give low values
[83] = locus YPL106C, strain sse1, hits give low values
[84] = locus YPL240C, strain hsp82, hits give low values

Measured: normalized growth

O=C1C=C2C=C[C@@H]3C[C@@]2(O1)[C@H]1CCCCN31
inactive: [1] 1.02 | [2] 1.01 | [3] 0.993 | [4] 1.01 | [5] 0.938 | [6] 1.01 | [7] 0.99 | [8] 0.977 | [9] 1.01 | [10] 1.01 | [11] 1.04 | [12] 0.974 | [13] 0.985 | [14] 0.998 | [15] 0.997 | [16] 0.992 | [17] 0.996 | [18] 0.965 | [19] 0.93 | locus YDR195W, strain ref2 0.973 | [20] 0.994 | [21] 0.956 | [22] 1.01 | [23] 0.973 | [24] 0.95 | [25] 0.982 | [26] 0.976 | [27] 1.01 | [28] 1.03 | [29] 1 | [30] 0.986 | [31] 0.96 | [32] 0.978 | [33] 0.977 | [34] 0.985 | [35] 0.989 | [36] 1.01 | [37] 1.01 | [38] 0.979 | locus YHR030C, strain SLT2, hits give low values 1.06 | locus YHR079C, strain IRE1, hits give low values 1.05 | [39] 1.01 | [40] 0.993 | [41] 1 | locus YJL095W, strain BCK1, hits give low values 1 | [42] 0.993 | [43] 1.01 | [44] 0.986 | [45] 0.969 | [46] 0.961 | locus YJL187C, strain SWE1, hits give low values 0.984 | locus YJR066W, strain TOR1, hits give low values 1 | [47] 1.05 | [48] 0.976 | [49] 0.992 | [50] 0.974 | [51] 0.996 | [52] 1 | [53] 1 | locus YLR113W, strain HOG1, hits give low values 1.03 | [54] 0.966 | [55] 1.01 | [56] 0.927 | [57] 0.926 | [58] 1 | [59] 0.986 | [60] 1.01 | [61] 0.991 | [62] 0.956 | [63] 0.981 | [64] 1 | [65] 0.986 | [66] 0.997 | [67] 0.994 | [68] 0.98 | locus YNL183C, strain NPR1, hits give low values 0.973 | [69] 1 | [70] 1.04 | [71] 1 | [72] 1.01 | [73] 0.94 | [74] 0.991 | [75] 0.994 | [76] 0.982 | [77] 1.01 | locus YOR231W, strain MKK1, hits give low values 1.02 | [78] 0.989 | [79] 1 | [80] 1.05 | [81] 1.05 | [82] 1.04 | [83] 1.02 | [84] 0.994 | locus YPL256C, strain CLN2, hits give low values 1.03

CC(C)C(NC(=O)C(Cc1ccc(O)cc1)NC(=O)C(NC(=O)C(F)(F)F)C(C)C)C(=O)O (stereo not drawn) (Tfa-Val-Tyr-Val-OH; configuration not given here)
inactive: [1] 0.997 | [2] 1 | [3] 0.985 | [4] 0.984 | [5] 1.02 | [6] 0.983 | [7] 0.976 | [8] 1 | [9] 0.996 | [10] 1 | [11] 0.98 | [12] 1 | [13] 0.988 | [14] 0.998 | [15] 0.976 | [16] 0.997 | [17] 0.984 | [18] 0.968 | [19] 0.979 | locus YDR195W, strain ref2 0.995 | [20] 0.985 | [21] 1.01 | [22] 0.994 | [23] 0.935 | [24] 0.996 | [25] 0.99 | [26] 1.01 | [27] 0.999 | [28] 0.976 | [29] 0.972 | [30] 0.983 | [31] 0.997 | [32] 0.985 | [33] 0.991 | [34] 0.988 | [35] 0.998 | [36] 0.982 | [37] 0.94 | [38] 0.988 | [39] 0.995 | [40] 0.995 | [41] 0.975 | [42] 0.986 | [43] 0.995 | [44] 0.98 | [45] 0.989 | [46] 1.02 | [47] 1 | [48] 0.989 | [49] 0.983 | [50] 1 | [51] 1 | [52] 1 | [53] 0.991 | [54] 1 | [55] 0.995 | [56] 0.969 | [57] 0.993 | [58] 0.996 | [59] 0.951 | [60] 0.992 | [61] 1 | [62] 0.98 | [63] 0.982 | [64] 0.978 | [65] 0.998 | [66] 0.998 | [67] 0.997 | [68] 0.987 | [69] 1 | [70] 0.963 | [71] 0.971 | [72] 1 | [73] 1 | [74] 0.995 | [75] 0.984 | [76] 0.94 | [77] 1 | [78] 0.998 | [79] 0.963 | [80] 0.985 | [81] 0.986 | [82] 0.987 | [83] 0.954 | [84] 0.981

From PubChem BioAssay AID1159580 (chemical genetic matrix, 2015)
